# Source: PubChem (National Center for Advancing Translational Sciences (NCATS))
# Shown are actives, neighbours in structure and some others; about 3.3% of the full set was active somewhere.
# VACV Venus inh = inhibitors of vaccinia virus (Venus reporter) | Vaccinia virus Venus reporter expression, fluorescence | Potency, µM (titrated, usually from 36.5 µM), for the others: at the top dose activity change, negative = inhibition, most hits filed as inhibitors | 0.46% of 330,000 active; calls by dose curve; tested in A549 cells; also: nearly all actives have a fitted effect of over 30% in size
# HCV inh = blocks hepatitis C virus; Huh7.5.1 HCVcc-Cre infection, luciferase reporter, 44 h; Potency, µM (highest dose often 41.8 µM), for inactives: at the top dose activity change, negative = inhibition, actives largely listed as inhibitors; 3.4% of 340,000 active; AID 651820; active = well fitted inhibition curve with a large enough effect; inconclusive = small, poorly fitted or top-dose-only effect, or another doubt; inactive = no such curve, though single readings can be large or run the other way
#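 1,000 cells/well; 4 h culture; + compound; + HCVcc-Cre (~0.5 moi); 44 h; luciferase substrate, RT 15 min; read 15 sec.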
# Vaccinia mCherry = vaccinia inhibition (mCherry reporter); Vaccinia virus mCherry reporter infection, fluorescence; Potency, µM (series often up to 36.5 µM), for the others: at the top dose activity change, negative = inhibition, most hits filed as inhibitors; 0.63% of 310,000 active; AID 720579; calls by dose curve; tested in A549 cells; also: nearly all actives have a fitted effect of over 35% in size
# Starred values were filed as active, the others as inactive; i = inactive; ? = inconclusive; / = no result shown; [ ] = another dose, or the depositor's remark. % is scaled to controls: 0 for no effect and ±100 for the full control effect; potency is read from the fitted curve at half-maximal effect.
SMILES,VACV Venus inh,HCV inh,Vaccinia mCherry
c1ncc2snnc2n1,-15%,/,-22%
C[C@H](NC(=O)c1nc[nH]c1C(=O)NCCCCCNC(=O)OC(C)(C)C)C(=O)OC(C)(C)C,-22%,11µM*,-11%
COc1cccc(CN(C)CC(=O)Nc2cccc(C(F)(F)F)c2)c1OC,-11%,10µM*,-2%
Cc1ccc(-c2cc(C(F)F)nc(NCC3CCCO3)n2)cc1 (stereo not given),?,4µM*,-25%
O=C(Nc1ccncc1)c1ccc(Cl)c(S(=O)(=O)N2CCCCC2)c1,-20%,10µM*,-4%
COc1ccc(-c2c(-c3ccc(S(C)(=O)=O)cc3)sc3ccc(OC)cc23)cc1,-17%,?,i
CCCCCCC[n+]1ccc(/C=C/c2c[nH]c3ccccc23)cc1,60%,/,-24%
C/C(=N\Nc1nc(C)cc(-c2ccccc2)n1)c1cccc(N)c1,/,6.3µM*,/
COc1ccc(COC(=O)c2cc([N+](=O)[O-])ccc2N2CCOCC2)cc1F,?,32µM*,?
O=C(NCC1Cc2cc(-c3cncnc3)cc(Cl)c2O1)c1cccc(Cn2cccn2)c1 (stereo not given),-3%,/,-3%
COc1ccc(Cl)cc1Cn1c(C)c(C(=O)NCc2cccc(Cl)c2)sc1=O,-7%,/,i
CNC(=O)c1sc(N2N=C3/C(=C\c4ccccc4)CCCC3C2c2ccccc2)nc1C (stereo not given),-11%,?,-1%
Cc1cccc(NC2=C(NC(=O)c3ccccc3)C(=O)c3ccccc3C2=O)c1,-17%,?,-24%
C[C@@]12C(=O)Nc3cc(Cl)ccc3C(=O)N1[C@H]1c3cc(Cl)ccc3OC[C@@H]1[C@@H]2c1ccccc1,-25%,?,-14%
CC1Cc2ccccc2N1S(=O)(=O)c1cccc(C(=O)NCc2ccncc2)c1 (stereo not given),?,?,-25%
CC(C)(C)c1cc(C(=O)N/N=C/c2cc3c(cc2Br)OCO3)n[nH]1,/,11µM*,/
O=C(CCl)Nc1ccc(S(=O)(=O)NC2=NCCCCC2)cc1,?,?,14µM*
CC(C)Oc1cccc(C2CC(=O)Nc3cc4c(cc32)OCO4)c1 (stereo not given),-26%,/,?
CCN(CC)C(=O)[C@H]1CC(CC(=O)NCc2cccc(C(F)(F)F)c2)C(=O)N2CCc3c([nH]c4ccccc34)[C@]12C (stereo not given in full),-22%,13µM*,-13%
COc1ccc(C(=O)COc2ccc(F)cc2)c(O)c1C,-4%,-10%,-3%
COC(=O)CCC(=O)OC1(C)C(=O)C=C2C=C(C3CC3)N(Cc3ccc4c(c3)OCO4)C=C2C1=O (stereo not given),2%,-19%,i
CCCn1nc(C(=O)Nc2ccc3c(c2)OCCO3)c2ccccc2c1=O,-18%,-15%,-13%
COc1ccc(C(CNC(=O)c2cc3ccccc3o2)N2CCCC2)cc1 (stereo not given),/,-1%,/
Cc1cccc(C(=O)Nc2ccccc2C(=O)OCc2cc(=O)n3nc(C4CC4)sc3n2)c1,-7%,/,-10%
Cc1nn(C2CCS(=O)(=O)C2)c(Cl)c1/C=C/C(=O)OCC(=O)c1c[nH]c2ccccc12 (stereo not given),-17%,22µM*,-17%
SMILES,VACV Venus inh,HCV inh,Vaccinia mCherry
O=C(NCc1ccccn1)C(=O)NCC1OCCN1S(=O)(=O)c1ccc(Cl)cc1 (stereo not given),-7%,20%,-11%
O=C(NC1CCCc2ccccc21)C1CCN(c2c3c(nc4ncnn24)CCC3)CC1 (stereo not given),/,-5%,/
CCC(=O)c1ccc(OCC(=O)OCC(=O)c2cc(C)n(C)c2C)cc1,-16%,/,-2%
Cc1nc2ccccc2nc1CN1CCOc2ccc(C3(O)CCN(c4ccccc4F)CC3)cc2C1,-9%,/,-15%
Cc1ccc(S(=O)(=O)Nc2ccc3c(c2)CC(=O)N([C@H](C)CO)C[C@@H](C)[C@H](CN(C)S(=O)(=O)c2ccccc2)O3)cc1,1%,8%,i
C#CCOCCOCCOCCNc1nc(N2CCN(C(=O)CCCCCCCCCCNC(=O)[C@H](CO)n3cc(CCCSC)nn3)CC2)nc(N2CCN(C(=O)CCCCCCCCCCNC(=O)[C@H](CCCCN)n3cc(CCO)nn3)CC2)n1,?,44%,i
CN(C)S(=O)(=O)c1ccc(NC(=O)/C=C/c2ccccc2Cl)cc1,-29%,8.9µM*,?
CC1CCC(NC(=O)c2ccc(/C=C3\Oc4ccccc4N(C)C3=O)cc2)CC1 (stereo not given),/,10%,/
Cc1ccccc1C(=O)N1CCN(c2ccc(NC(=O)CSc3ccc(Cl)cc3)cc2)CC1,?,11µM*,-29%
COC(=O)c1ccc(CN2CCOc3ccc(CN4CCC(O)(c5cccnc5)CC4)cc3C2)cc1,-26%,/,-26%
CC(C)(CC(=O)O)CC(=O)N1CCCN(c2nccc(C(F)(F)F)n2)CC1,/,6%,/
COc1ccc(Cl)cc1NCCC(O)c1ccc(F)cc1 (stereo not given),/,7.1µM*,/
Cc1cc(C)n(-c2nc(NCCO)c3c4c(sc3n2)CCCC4)n1,?,7.1µM*,/
Cc1ccc(Cl)c2c1NC(=O)C2(O)CC(=O)c1ccc(Br)cc1 (stereo not given),-4%,16%,-19%
N#CC1=C(N)n2c(s/c(=C\c3cccs3)c2=O)=C(C#N)C1c1cccs1 (stereo not given),7%,0.5µM*,i
COc1ccc(-c2oc3cc(O)c(OC)c(O)c3c(=O)c2OC)cc1,-17%,-27%,-23%
Cc1cnc(C)c(-c2cccc3c2OC(CNC(=O)/C=C/c2ccc(F)c(F)c2)C3)n1 (stereo not given),-4%,/,-15%
COCC(=O)Nc1cc(C(=O)NC2CCCc3ccccc32)c2c(c1)nc(-c1ccncc1)n2C (stereo not given),-8%,/,-14%
CCOc1ccc(-n2nc3c(Cl)nnc(C)c3c2C)cc1,-16%,-13%,-6%
COc1ccccc1N(C)S(=O)(=O)c1ccc(C(=O)NC(C)(C)C)cc1,-3%,-6%,-11%
COc1ccc(CCNc2nc(-c3cccnc3)nc3ccccc23)cc1OC,?,10µM*,-7%
Cc1ccccc1Nc1cc(C(=O)NCCCN2CCN(c3cccc(Cl)c3)CC2)c2ccccc2n1,?,/,-29%
Cc1ccc(-c2nc3c(=O)n(C)c(=O)nc-3n(C)n2)cc1,0.89µM*,/,2.8µM*
Cc1ccccc1NC(=O)Cc1nc(COC(=O)c2ccc(S(C)(=O)=O)c([N+](=O)[O-])c2)cs1,/,10µM*,/
Cc1cc(C)c2c(n1)SCC(=O)N2CC(=O)Nc1c(C)cccc1C,3%,0%,-6%
SMILES,VACV Venus inh,HCV inh,Vaccinia mCherry
CC(C)CN(C(=O)CSc1ccc2c(c1)OCCO2)c1c(N)n(CC(C)C)c(=O)[nH]c1=O,-11%,10%,i
Cc1ccccc1CN1[C@@H](Cc2ccccc2)COCCS1(=O)=O,-16%,-1%,-27%
Cc1ccccc1Nc1ncnc2c1cnn2-c1ccccc1,-10%,11µM*,i
Cc1cc(N2CCCCC2)n2ncc(-c3ccccc3)c2n1,-19%,10µM*,-8%
Cc1ccc(CC(=O)Nc2nc3ccccc3s2)cc1,-15%,-16%,-25%
COc1ccc2c(c1)OC[C@H]1[C@H]2N2C(=O)CN(Cc3ccccc3)C(=O)[C@@]2(C)[C@H]1c1ccccc1,-25%,?,-25%
COc1ccc(C2=Nn3c(nnc3-c3ccc(OC)cc3)SC2)cc1,/,3.5µM*,/
Cc1cccc(C)c1OCC(=O)N[C@@H](Cc1ccccc1)[C@@H](O)C[C@H](Cc1ccccc1)NC(=O)[C@H](C(C)C)N1CCCNC1=O,?,/,i
COc1ccc(NC(=O)c2cc(S(=O)(=O)N3CCCCC3)c[nH]2)c(OC)c1,-14%,-6%,-1%
CCN1C[C@@H]2[C@@H]3C(=O)N(Cc4ccccc4)C(=O)[C@@H]3[C@](Cc3ccccc3)(C(=O)OC)N2C1=NC,7%,4%[8.37 µM],-15%
O=C(NCCCc1nc2ccccc2n1Cc1ccccc1Cl)C1CCCCC1,-13%,/,i
C[C@]12CCC3c4ccc(O)cc4CCC3C1CCC2OC(=O)CCC1CCCC1 (stereo not given in full),-7%,/,-12%
CCc1ccccc1NC(=O)CSc1nnc(-c2cc(OC)c(OC)c(OC)c2)o1,-14%,/,-19%
CCCCn1nnc(NC(=S)NC(=O)c2ccc(OCC)c([N+](=O)[O-])c2)n1,1.3µM*,-30%,?
COc1ccc(-c2oc3c(c2C#CC(C)(C)O)C(OCCO)CC3)cc1 (stereo not given),3%,/,-5%
O=[N+]([O-])c1ccc(Cl)c(/C=N/NC(=S)Nc2ccccc2)c1,/,13%,/
